# Screening data from PubChem.
# D2 PAM-1: Beta-Arrestin HTS for Positive Allosteric Modulators of the Human D2 Dopamine Receptor: Potentiators | potentiation, % (no concentration beside the values) | D(2) dopamine receptor (Homo sapiens), P14416 | AID 624464, 2012 | 360,000 compounds, 0.23% hits | DiscoveRx D2 beta-arrestin cells, luminescence, 90 min; 100% = 57 uM dopamine signal; in the data active = potentiation above about 50%
# Target sequence (P14416 whole entry, looked up): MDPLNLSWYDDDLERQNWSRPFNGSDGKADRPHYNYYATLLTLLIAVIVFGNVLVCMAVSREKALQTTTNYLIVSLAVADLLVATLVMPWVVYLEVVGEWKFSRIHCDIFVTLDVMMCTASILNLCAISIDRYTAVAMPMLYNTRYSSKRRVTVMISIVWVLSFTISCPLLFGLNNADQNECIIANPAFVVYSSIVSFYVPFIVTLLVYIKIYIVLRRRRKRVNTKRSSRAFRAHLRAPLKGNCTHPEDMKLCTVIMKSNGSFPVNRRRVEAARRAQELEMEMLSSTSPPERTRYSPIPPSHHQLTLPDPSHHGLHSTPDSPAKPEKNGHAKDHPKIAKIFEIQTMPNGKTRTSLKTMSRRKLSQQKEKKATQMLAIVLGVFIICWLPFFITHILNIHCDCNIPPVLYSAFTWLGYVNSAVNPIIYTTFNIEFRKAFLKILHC
#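 PathHunter beta-arrestin assay in DiscoveRx D2 cells. Compounds were added with an EC20 of dopamine (50 nM final) for 90 min at 37 deg C. Luminescence was read 1 h after detection reagent, with 57 uM dopamine as the EC100 control.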
# D2 ag-1: Beta-Arrestin HTS for Positive Allosteric Modulators of the Human D2 Dopamine Receptor: Agonists; D(2) dopamine receptor (Homo sapiens), P14416; 360,000 compounds, 0.084% hits; AID 624465, 2012; DiscoveRx PathHunter D2 beta-arrestin, luminescence, 90 min; 100% = 57 uM dopamine signal; activation, % (no concentration beside the values); in the data active = activation above about 40%
#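 Agonist mode: compounds alone added to overnight-plated D2 PathHunter cells for 90 min at 37 C, with 57 uM final dopamine (EC100) defining full response. Beta-arrestin recruitment detected by chemiluminescent reagent, read after 1 h at ambient temperature.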
# D2 ag-2: HTS Assay for Allosteric Agonists of the Human D2 Dopamine Receptor: Primary Screen for Agonists. activation, % at 2 µM. HEK293 T-REx D2 cells, calcium flux agonist mode. 340,000 compounds, 0.53% hits. D(2) dopamine receptor (Homo sapiens), P14416;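 active = activation over 3 SD above normal in the single-dose calcium agonist read, cut at about 30% in these data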; also: 0% is about no effect
#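 Calcium-flux readout, 1 cycle/sec over 180 s following compound pin transfer, in inducible HEK293 Trex D2 cells (force-coupled); dopamine controls included. Positive calcium responses during this window marked compounds as potential agonists.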
# D2 antag: HTS Assay for Allosteric Antagonists of the Human D2 Dopamine Receptor: Primary Screen for Antagonists; D(2) dopamine receptor (Homo sapiens), P14416; HEK293 TREx D2 cells, calcium flux, dopamine EC80; inhibition, % at 10 µM; 340,000 compounds, 2% hits; in the data active = inhibition above about 30%; inactive = below that, where a call was filed; also: 0% is about no effect
#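 Read-out: kinetic calcium fluorescence (1 cycle/s) in inducible HEK293 T-REx D2 cells after an EC80 dopamine addition that followed 180 s compound preincubation. Loss of the dopamine response indicates antagonism.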
# D2 PAM-2: HTS Assay for Positive Allosteric Modulators of the Human D2 Dopamine Receptor: Primary Screen for Potentiators; HEK293 T-REx D2, calcium flux, EC20 dopamine potentiation; potentiation, % at 10 µM; 340,000 compounds, 0.34% hits;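 active = potentiation over 3 SD above the plate norm, cut at about 30% in these data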; also: 0% is about no effect
#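 Calcium flux readout, no-wash dye, 1 read/s. Inducible HEK293 Trex D2 line, overnight 30 C. Compound alone 180 s (agonist flags), then EC20 dopamine, another 180 s to score potentiation.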
# The depositor's hits bear a star; ? = inconclusive; · = no result shown. An excerpt weighted towards active compounds, which were near 2.4% of everything screened.
SMILES,D2 PAM-1,D2 ag-1,D2 ag-2,D2 antag,D2 PAM-2
COC(=O)[C@@]1(Cc2ccc(OC)cc2)[C@@H]2C(=CC(=O)[C@H]2CC(=O)C(=O)N2CCCC2)CN1C(=O)c1ccccc1,6,0,0,38*,11
COCCSc1ccccc1C(=O)N1CCN(c2ccccc2OC)CC1,0,-2,2,38*,4
O=C1Cc2ccccc2Sc2c(OCCN3CCCCC3)cccc21,-32,-9,2,80*,-18
CCCCN(C)C(=O)Cn1cnc2sc(C)c(S(=O)(=O)N3CCC(C)CC3)c2c1=O,·,·,·,·,-4
COc1cc(NS(=O)(=O)c2ccc(NC(=O)/C(=C/c3ccccc3Cl)NC(=O)c3ccccc3)cc2)nc(OC)n1,-7,-4,1,17,11
Cc1nn(-c2ccc(N3CCCC3)nn2)c(C)c1CCC(=O)NCc1ccc(F)cc1,·,·,0,·,-5
CCc1ccccc1NC(=O)Cc1c(C(=O)O)[nH]c2ccc(Cl)cc12,·,·,0,·,-7
CN(C)S(=O)(=O)c1ccc(N2CCCC2)c(C(=O)NNC(=O)COc2ccccc2F)c1,2,-1,1,57*,-5
Cc1cc(S(=O)(=O)Nc2ccc(-c3ccc(N4CCCCC4)nn3)cc2)c(C)cc1Cl,·,·,0,·,-2
Cc1ccc(-c2nnn(CC(=O)NCCc3ccc4c(c3)OCO4)n2)cc1,-2,-1,2,31*,-1
COC(=O)C1=CN(Cc2ccc(C)cc2)C=C(C(=O)OC)C1c1cc(OC)c(OC)c(OC)c1,-15,-3,1,-5,-3
COc1cc(C(=O)OCC(=O)Nc2ccccc2C(=O)NC2CC2)c([N+](=O)[O-])cc1OC,0,-1,0,34*,-10
CCCCn1c(N)c(N(CCOC)C(=O)COc2ccc(C(C)=O)cc2)c(=O)[nH]c1=O,-9,-2,0,2,5
O=C(NN1CCOCC1)c1ccccc1Br,-2,-2,1,11,33*
CC(=O)c1ccc(NC(=O)C2CCC(CNS(=O)(=O)c3cccs3)CC2)cc1 (configuration not stated),·,·,1,·,15
CCn1cc(CN2CCC(C(=O)Nc3ccc(Oc4cccnc4)cc3)CC2)cn1,17,-4,-3,31*,-6
CCN(CC)c1ccc2cc(C(C)=O)c(=O)oc2c1,-19,-4,35*,-29,11
COc1ccc(-c2noc(CCC(=O)Nc3cccnc3)n2)cc1,-3,0,-1,0,6
COc1cc(NS(=O)(=O)c2ccc(NC(=O)/C(=C\c3ccccc3OC)NC(=O)c3ccccc3)cc2)nc(OC)n1,2,0,0,32*,1
Cc1cc(C)cc(NC(=O)CSc2ccc(-c3ccccn3)nn2)c1,-19,3,-1,-2,2
COc1ccc(Cl)cc1NC(=O)Cn1c(=O)n(Cc2cccs2)c(=O)c2cccnc21,·,·,1,·,·
COc1ccc(CN2CCN(c3ccccc3OC)CC2)c(OC)c1,-64,-1,0,91*,-21
CC(=O)N1CCN(c2ccc([N+](=O)[O-])cc2)CC1,-6,-1,0,-4,4
CCOc1ccc(CN(C)CC(O)COC(c2ccc(OC)cc2)c2ccc(OC)cc2)cc1 (configuration not stated),-10,4,0,30*,0
COc1ccccc1CCNC(=O)c1ccc(Br)s1,-19,1,0,1,-17
SMILES,D2 PAM-1,D2 ag-1,D2 ag-2,D2 antag,D2 PAM-2
Cc1ccc(S(=O)(=O)NCCc2nnc(SCc3cccnc3)n2C)cc1,-6,-1,0,11,33*
COC(=O)c1ccccc1NC(=O)NCCc1c(C)nn(C)c1C,·,·,1,·,-2
COc1ccc(N2CCN(CCCn3c(=S)[nH]c4ccccc4c3=O)CC2)cc1,-7,8,0,-41,-30
Nc1nc(CN2CCN(C(=O)c3ccco3)CC2)nc(Nc2cccc(Cl)c2)n1,27,?,38*,-19,0
O=C(O)c1ccnc(Cl)c1,-8,1,-2,32*,2
N/C(=N\OS(=O)(=O)c1ccc(Cl)cc1)c1ccncc1,67*,?,1,1,0
Cc1cc(N2CCC(C)CC2)nc2ccc(NC(=O)/C=C/c3cccc(Cl)c3)cc12,·,·,1,·,26
Cc1ccc(NC(=O)CN(C)C(=O)c2cccc(S(=O)(=O)NCc3ccccc3)c2)cc1,-38,-3,0,46*,-2
CSCCC(NS(=O)(=O)c1ccc2c(c1)oc(=O)n2C)C(=O)NCc1ccc(Cl)cc1 (configuration not stated),·,·,-1,·,-10
Cc1cccc(NC(=S)NC2CC3CCCC(C2)N3Cc2cccs2)c1C (configuration not stated),-24,-1,0,69*,-22
COC(=O)c1cc(NC(=O)CN2CCOCC2)cc(C(=O)OC)c1,5,-4,7,-2,-7
COC(=O)NC(=S)Nc1ccc(Oc2ccc(Cl)cc2Cl)c(Cl)c1,-7,-1,·,·,36*
Cc1cc(NC(=O)c2cccc(Oc3ccccc3)c2)n[nH]1,-5,-2,4,-12,74*
Cc1cc(C)cc(C(=O)NCC(=O)OCN2C(=O)c3ccccc3C2=O)c1,-8,-4,0,44*,-4
CS(=O)(=O)N1CCc2cc(C(=O)O)ccc21,1,-1,-1,0,31*
COc1cc(NC(=O)Cc2c(C(=O)O)n(C)c3ccccc23)cc(OC)c1OC,-4,5,·,·,·
CCOC(=O)C1=NOC(CNC(=O)c2c(-c3ccccc3Cl)noc2C)C1 (configuration not stated),-13,-1,1,-8,3
COc1ccccc1N1CCN(C2CCCN(C(=O)c3oc(C)cc3C)C2)CC1 (configuration not stated),-42,-5,-1,46*,-25
CCc1noc(C)c1C(=O)NNC(=O)c1cc(OC)c(OC)c(OC)c1,-6,1,0,-10,-1
O=C(NCc1ccccc1CN1CCCC1)c1ccc(OCc2cscn2)cc1,-3,-2,1,35*,-7
CCC(Cc1ccccc1)NC(=O)CN(C)S(=O)(=O)c1ccc2c(c1)c(=O)n(C)c(=O)n2C (configuration not stated),-7,-1,0,23,52*
COc1cccc(CNC(=O)CN2C(=O)N(c3c(C)cccc3C)S(=O)(=O)c3ccccc32)c1OC,·,·,0,·,-12
CCN(CC)CCN1C(=O)C(=O)/C(=C(/O)c2ccc(C)cc2)C1c1ccncc1 (configuration not stated),·,·,-2,9,-4
CNc1snc(C)c1C(=O)OCC(=O)N(C)Cc1ccccc1,3,?,0,35*,-7
O=C(Cn1c(=O)n(-c2ccccc2Cl)c(=O)c2sc3ccccc3c21)NC1CCCCC1,·,·,-1,·,9
COc1ccc(/C(N)=N/OC(=O)c2ccco2)cc1OC,7,10,0,-6,32*
COc1cccc(-n2cc(CN(C)C(=O)C3CCC(=O)N(C4CC4)C3)cn2)c1 (configuration not stated),-7,-3,·,·,·
O=C(O)c1ccccc1SCC(=O)N1c2ccccc2Sc2ccccc21,62*,?,-1,-6,-4
